Measurements reported in the supplement of paper PMC3334620.
In all, about 33,000 sequences were measured (“E-score (-0.5 to 0.5)”: median about -0.056, highest 2% from about 0.38 on). The full list was thinned out, with the highest values kept by preference.

molecular target: Stb4 (UniProt P50104); assay: PBM E-score (8-mer binding enrichment) (E-score (-0.5 to 0.5)); higher = stronger / more preferred TF binding; details: protein concentration: 200 nM; construct: GST-DNA-binding domain
Procedure: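 Universal 'all 10-mer' protein binding microarrays (Agilent AMADID 015681) probed with GST-tagged S. cerevisiae TFs (full-length or DBD) made by in vitro transcription/translation (PURExpress), about 100-200 nM. Bound TF was detected with fluorescent anti-GST. Each ungapped 8-mer (which stands for itself and its reverse complement) is scored by the PBM enrichment score (E-score), a modified Wilcoxon-Mann-Whitney statistic from -0.5 to +0.5, computed with the Universal PBM Analysis Suite. Scale: above 0.35 generally sequence-specific binding.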

UniProt P50104, sequence (P50104 whole entry, the tested form may be a part): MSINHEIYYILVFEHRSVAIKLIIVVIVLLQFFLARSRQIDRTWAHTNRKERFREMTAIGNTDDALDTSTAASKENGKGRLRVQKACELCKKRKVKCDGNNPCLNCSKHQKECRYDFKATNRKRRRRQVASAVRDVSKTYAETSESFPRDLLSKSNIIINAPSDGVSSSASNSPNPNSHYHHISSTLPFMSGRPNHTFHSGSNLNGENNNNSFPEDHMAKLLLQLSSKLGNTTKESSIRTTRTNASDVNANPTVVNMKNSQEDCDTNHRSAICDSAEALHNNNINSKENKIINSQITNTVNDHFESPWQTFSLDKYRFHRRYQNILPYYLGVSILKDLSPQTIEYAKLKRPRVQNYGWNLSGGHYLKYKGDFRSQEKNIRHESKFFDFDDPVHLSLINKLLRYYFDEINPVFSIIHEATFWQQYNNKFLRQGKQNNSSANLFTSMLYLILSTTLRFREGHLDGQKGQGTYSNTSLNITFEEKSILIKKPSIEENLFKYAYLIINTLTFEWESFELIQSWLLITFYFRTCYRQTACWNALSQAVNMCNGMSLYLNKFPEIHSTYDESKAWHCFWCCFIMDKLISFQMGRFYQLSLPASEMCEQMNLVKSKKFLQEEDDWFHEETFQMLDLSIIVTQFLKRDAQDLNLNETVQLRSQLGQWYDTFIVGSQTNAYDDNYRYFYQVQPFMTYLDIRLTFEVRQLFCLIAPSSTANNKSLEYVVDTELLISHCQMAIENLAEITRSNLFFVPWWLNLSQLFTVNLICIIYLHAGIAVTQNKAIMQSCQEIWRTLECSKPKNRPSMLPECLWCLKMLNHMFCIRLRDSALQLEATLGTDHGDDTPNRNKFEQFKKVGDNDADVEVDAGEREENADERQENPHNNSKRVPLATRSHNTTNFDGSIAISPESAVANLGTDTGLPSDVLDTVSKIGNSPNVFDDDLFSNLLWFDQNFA

Row | Sequence | PBM E-score
1 | CCCGAGCC | 0.438
2 | TACCCGGA | 0.415
3 | CTAACGTA | -0.201
4 | CTGGAAAA | -0.00258
5 | CTGAACCA | -0.197
6 | AAAGTTAG | -0.00674
7 | GCCGAGTA | 0.374
8 | CCGAACTC | 0.374
9 | GCCGGACC | 0.196
10 | TCTCCGCA | 0.147
11 | CCTCGAAA | -0.27
12 | ACGAACAG | -0.15
13 | TTCGGAAA | 0.474
14 | GTATTATA | 0.0782
15 | GATTCGCC | -0.0248
16 | CTGCTCGC | -0.0171
17 | CCCTTACA | -0.0902
18 | ACTATCCC | -0.044
19 | AAGGCGGG | -0.0393
20 | ACCCGCTA | 0.151
21 | CACCCGGC | 0.277
22 | ATTCCGTC | 0.285

Row | Sequence | PBM E-score
23 | GACTCGCA | -0.0572
24 | AATATCCG | 0.452
25 | AATTCCGA | 0.46
26 | CTCCGGTA | 0.254
27 | ACGAATCC | 0.009
28 | CCAGTGCA | -0.303
29 | AGATGAGA | -0.103
30 | CTCTTAAC | -0.0542
31 | GCGAAAGA | -0.166
32 | AAACTCGG | 0.419
33 | CGTCTGCA | -0.122
34 | AAGGCTAG | -0.127
35 | GTTCCCGA | 0.419
36 | AAGGTAGG | -0.0211
37 | AATCGGAG | 0.277
38 | TCGGCTAA | 0.455
39 | GAAGGCGA | -0.051
40 | CCCGAAAG | 0.393
41 | CTCGGCCA | 0.251
42 | GTCCATTA | -0.172
43 | AAACAGTT | -0.0803
44 | AATCCCGT | 0.303

Row | Sequence | PBM E-score
45 | CTGAAATC | -0.0865
46 | CCGGGTCA | 0.276
47 | GATCCGGC | 0.396
48 | CAGCCGAC | 0.311
49 | CTTCCGCC | 0.297
50 | ACCGAATC | 0.357
51 | TCCGCCAA | 0.233
52 | AGAGATTC | -0.00647
53 | CCACCTAC | -0.246
54 | CATCCGCC | 0.4
55 | ATCTCGGA | 0.461
56 | ACATCGAC | -0.0835
57 | GACCCGGA | 0.323
58 | CACCCGAG | 0.448
59 | ACGAGGAG | -0.349
60 | CAGGCCAA | -0.0749
61 | AAGGCCTA | -0.225
62 | CTATCCGC | 0.396
63 | ACTTTTCG | 0.0867
64 | GTTTCCGA | 0.466
65 | CGCTCGCA | 0.104
66 | CTAAGTCA | -0.0795

Row | Sequence | PBM E-score
67 | AGGCTCTA | -0.08
68 | GAACCACC | 0.218
69 | CGTGTTTA | -0.00808
70 | CGGATGAG | 0.369
71 | CAATTTGA | -0.046
72 | AATCCGGT | 0.246
73 | AGGTTCCA | 0.0324
74 | ATTCGGAA | 0.456
75 | GCGGATAC | 0.367
76 | CAACCCGA | 0.33
77 | ACGGAAGC | 0.337
78 | GAAGAGGC | -0.016
79 | CACGAGGG | -0.0631
80 | AGCATTTC | -0.0674
81 | ACAGGTGG | -0.226
82 | GCGTCCGA | 0.282
83 | AGTCTCGC | -0.0759
84 | GACGGATA | 0.385
85 | AACAATGT | -0.0925
86 | AATCTATC | -0.0505
